High-throughput results as filed in PubChem.
The entries come from a sample that favours hits as a whole.
ST2 IL33 inh = inhibitors of human ST2 (IL1RL1) binding to IL-33; 78,000 compounds, 2.3% hits; AlphaLISA ST2-Fc/biotin-IL-33 interaction, 1 h; Q01638; inhibition, % for hits at 17 µM; in the data active = inhibition above about 30%
Target sequence (Q01638 whole entry, looked up): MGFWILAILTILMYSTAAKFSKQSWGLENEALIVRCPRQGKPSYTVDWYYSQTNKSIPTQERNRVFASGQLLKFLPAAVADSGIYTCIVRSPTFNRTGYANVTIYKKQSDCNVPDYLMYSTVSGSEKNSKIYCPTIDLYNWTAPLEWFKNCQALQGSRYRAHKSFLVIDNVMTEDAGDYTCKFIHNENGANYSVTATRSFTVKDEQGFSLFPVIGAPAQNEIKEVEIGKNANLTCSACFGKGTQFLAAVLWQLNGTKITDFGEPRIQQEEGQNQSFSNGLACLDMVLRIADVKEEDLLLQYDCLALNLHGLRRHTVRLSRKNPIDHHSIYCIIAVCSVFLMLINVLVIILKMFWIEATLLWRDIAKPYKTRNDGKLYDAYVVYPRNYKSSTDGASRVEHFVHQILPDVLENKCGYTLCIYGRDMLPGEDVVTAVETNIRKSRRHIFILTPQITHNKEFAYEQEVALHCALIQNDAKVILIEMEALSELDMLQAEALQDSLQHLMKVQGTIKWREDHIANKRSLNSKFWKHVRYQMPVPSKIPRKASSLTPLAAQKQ
Each line names hits and unclear results; the compound was inactive in the other large screens; ! = not active in a repeat.

CC(C)c1ccc2c(c1)CCC1[C@](C)(C(=O)O)CCC[C@]21C (stereo partly specified)	none
CN(C)CCN(C)C(=O)[C@@H]1C[C@@H](NC(=O)c2cc3ccccc3s2)CN1	none
COc1ccc(CCC(=O)NC2CC(=O)N(c3ccc(C)cc3)C2)cc1 (stereo unspecified)	none
c1ccc2c(c1)OCC(CNCc1ccc3c(c1)OCO3)O2 (stereo unspecified)	none
O=C(Nc1ccc(Cl)c(Cl)c1)c1cnc2n(c1=O)CCS2	ST2 IL33 inh 32%
C=CCN1C(=O)CSc2ccc(C(=O)NCc3ccc(F)cc3)cc21	none
CSc1ccc(C2C(C(=O)OC3CCCCC3)=C(C)Nc3ncnn32)cc1 (stereo unspecified)	none
COc1ccc2c(Cl)c(C(=O)O)sc2c1	none
Cc1nccn1-c1nc(-c2ccc(F)cc2)cc(C(F)(F)F)n1	none
Cc1ccc(C2=N/C(=C\c3ccc(N(C)C)cc3)C(=O)O2)cc1[N+](=O)[O-]	ST2 IL33 inh 30%
CC(C)Cn1c(=O)n(C)c(=O)c2[nH]cnc21	none
Cc1ccc(Cc2c(C)nc3c(C(=O)NCC4CCCO4)c[nH]n3c2=O)cc1 (stereo unspecified)	none
CCN(CC)c1ccc(CNc2ccc3c(c2)ncn3CC)cc1	ST2 IL33 inh 52%!
Cc1ccc(N=Cc2ccc(N(C)C)c([N+](=O)[O-])c2)cc1	none
O=[N+]([O-])c1cc(C(F)(F)F)ccc1N1CCN(CCOc2nonc2-c2ccccc2)CC1	ST2 IL33 inh 45%
OCCNc1cc(-c2nccc(C3CCCC3)n2)c2cc[nH]c2n1	none
O=C(Nc1ccccc1C(=O)NCCN1CCOCC1)c1ccc(Cl)cc1Cl	none
CN=C1S/C(=C\c2cn(CC(=O)O)c3ccccc23)C(=O)N1C	none
CCN1CCN(C(=O)c2cccn2-c2nnc(N3CCCCC3)s2)CC1	none
O=[N+]([O-])c1cc(CN2CCCCC2)ccc1O	none
O=c1[nH]c(Nc2ccc(Br)cc2)nnc1Cc1ccccc1	none
CCC(CC)C(=O)Nc1ccc(Nc2nc(C)cc(Nc3ccccc3)n2)cc1	none
O=C(Nc1ccccc1OC(F)(F)C(F)F)c1ccc(Cl)cc1Cl	none
CCOc1ccccc1NC(=O)C1CCN(C(=O)c2ccccc2Cl)CC1	none
O=C(Nc1ccc(I)cc1)c1cccc([N+](=O)[O-])c1	none
CCSc1ncc(CN2CC[C@@](C)(O)[C@@H](Cc3ccccc3)C2)cn1	none
COc1cc2c(cc1OC)C(C(=O)N1CCCC(C)C1)C(c1cccs1)N(C)C2=O (stereo unspecified)	none
CCOc1ccc(NC2=CC(=NS(=O)(=O)c3ccccc3)c3ccccc3C2=O)cc1	ST2 IL33 inh 77%
COc1ccc(N=Cc2ccc(Oc3ccc([N+](=O)[O-])cc3[N+](=O)[O-])c(OC)c2)cc1	ST2 IL33 inh 34%
COc1ncc(-c2nccn2CC(C)c2ccccc2)cn1 (stereo unspecified)	none
CS(=O)(=O)c1ccc2nc(NC(=O)CCCc3ccccc3)sc2c1	none
O=S(=O)(NC1c2ccccc2Oc2ccccc21)c1ccc(Cl)cc1	none
Cc1ccccc1C1CCCN(C(=O)c2cn(Cc3ccc(F)cc3)nn2)C1 (stereo unspecified)	none
Cc1[nH]c2ccccc2c1CCNC(=O)Cn1cnc([N+](=O)[O-])n1	none
COc1cccc2cc(C(=O)NC(C)=O)c(=Nc3ccccc3F)oc12	ST2 IL33 inh 33%
COc1ccc(-c2ccc(C3NCCc4[nH]cnc43)cc2)c2ccc(C)nc12 (stereo unspecified)	none
CCOc1ccc(C2Nc3ccccc3NC3=C2C(=O)CCC3)cc1 (stereo unspecified)	none
COc1ccc(CN(C)Cc2ccccc2)cc1	none
CC(C)n1cnnc1CN(C)c1nccc(CCC(F)(F)F)n1	none
C=CCN1C(=O)c2ccccc2Sc2ccc(C(=O)O)cc21	none
Cc1nnc(NC(=O)Nc2ccccc2)s1	none
COc1ccc(CNC(=O)C[C@@H]2C[C@@H](C(C)C)[C@H](CNC(=O)c3ccc(C#N)cc3)C=C2C)cc1	none
O=C(O)CCC(=O)N[C@H]1CCN2C(=O)c3cc(/C=C/c4ccccc4)ccc3NC(=O)[C@H]12	none
COc1ccc(-c2nccn2CCc2ccccn2)c(OC)c1	none
O=c1[nH]c(Cc2ccccc2)nc2c1C1(CCCCC1)Cc1ccccc1-2	none
CN(C)c1ccc(C(=O)Nc2nc3ccc(Cl)cc3s2)cc1	none
COc1ccc2c(=O)c(Oc3ccccc3)c(C)oc2c1OC	ST2 IL33 inh 30%
CCc1nc(CN2CCc3[nH]cnc3C2c2ccc(NC(C)=O)cc2)c(C)[nH]1 (stereo unspecified)	none
CC1=C(C#N)C(C)(C)C(C#N)=C(C)N1	none
O=C(Nc1cc(Cl)cc(Cl)c1)c1cnc2n(c1=O)CCS2	none
O=C(O)c1cc2c3c(c1)C1C=CCC1C(c1ccc(F)cc1)N3CC1CC=CC21 (stereo unspecified)	none
CS(=O)(=O)c1ccc2nc(NC(=O)/C=C/c3ccc(Cl)cc3)sc2c1	none
COc1ccc(CC(=O)N2CCC3(CC2)CC3C(=O)NCCCc2ccccc2)cc1OC (stereo unspecified)	none
COc1ccc(C(=O)/C=C(\C)c2ccc(OC)cc2)cc1	ST2 IL33 inh 43.0%
CC(C)(C)c1[nH]nc2c1C(c1ccccc1Cl)C(C#N)=C(N)O2 (stereo unspecified)	none
Cc1ccc(N2C(=O)C3C4C=CC(C4)C3(C)C2=O)cc1 (stereo unspecified)	none
COC(=O)c1c[nH]n2c(NC3CCCCC3)c(-c3cccs3)nc12	ST2 IL33 inh 32%
CN(C)c1ccc(CN2CCc3c([nH]c4ccccc34)C2)cc1	ST2 IL33 inh 32%
O=C(Nc1cccc(Cl)c1)c1cccc([N+](=O)[O-])c1	ST2 IL33 inh 92.0%
O=C(O)C1CCN(c2nc(-c3ccc(Br)cc3)cs2)CC1	none
CCOc1ccc(S(=O)(=O)N=C2C=C(Nc3ccc(O)cc3)C(=O)c3ccccc32)cc1	ST2 IL33 inh 84%
CN1/C(=C\C(=O)c2ccc([N+](=O)[O-])cc2)C(C)(C)c2ccccc21	ST2 IL33 inh 36.0%
CC1CCN(C(=O)C(C(C)C)N2C(=O)c3ccccc3C2=O)CC1 (stereo unspecified)	none
CSc1nnc2c(n1)OC(C)N(C(=O)c1ccccc1)c1ccccc1-2 (stereo unspecified)	none
c1ccc(CCc2nc(-c3cccc4cnccc34)n[nH]2)cc1	none
COc1ccc(NC(=O)C2(S(=O)(=O)c3ccc(Cl)cc3)CC2)cc1OC	none
CCn1cnc2cc(NCc3ccc(N(C)C)cc3)ccc21	ST2 IL33 inh 52%!
O=C(Nc1ccccc1C(=O)O)c1ccc2c(c1)C(=O)N(c1ccccn1)C2=O	none
O=[N+]([O-])c1ccccc1OCC(O)CN1CCN(c2ccccc2F)CC1 (stereo unspecified)	none
CC1=C[C@@H](CNC(=O)c2ccc(C#N)cc2)[C@H](C(C)C)C[C@H]1CC(=O)NCCN(C)C	ST2 IL33 inh 31%
O=C(Nc1ccccc1[N+](=O)[O-])c1ccc(S(=O)(=O)N2CCCCC2)cc1	ST2 IL33 inh 35.0%
CC(C)c1noc([C@@H]2C[C@@H](O)CN2Cc2ccc(-c3ccccn3)cc2)n1	none
O=C(CS(=O)(=O)c1c[nH]c2ccccc12)N1CCCCC1	none
COCC(=O)N1CCN(c2ccccc2F)CC1	none
Cc1ccc(Nc2ncnc3c2cnn3-c2ccc(Cl)cc2)cc1	none
COc1ccc(-c2nnc3n2C2(CCCC2)Cc2cc(OC)c(OC)cc2-3)cc1	none
Cc1cnc(N(C)CC2CC(=O)N(C(C)(C)C)C2)nc1N(C)C (stereo unspecified)	none
COc1ccc(S(=O)(=O)Nc2cc(C)ccc2C)cc1	none
Cc1ccc(CC2(NC(=O)c3cc(=O)[nH][nH]3)CC2)cc1	none
